{"source": "PubChem BioAssay AID1851", "about": "(National Center for Advancing Translational Sciences (NCATS), 2009)", "note": "Among all 16,000 compounds or so, about 4,000 (25%) were called active. Another 26% or so got no clear call; they are omitted. These entries were drawn from the full list. A number with no mark means an inactive call. Calls come from the whole dose curve; as a rule, active = well fitted curve in the direction sought with a large enough effect; inconclusive = small, poorly fitted or top-dose-only effect, or effect the other way; inactive = no such curve, though single readings can be large or run the other way. % is set by controls: 0 for no effect and ±100 for the full control effect.", "data": [{"biological_target": "Cytochrome P450 2C9 (Homo sapiens) (UniProt P11712)", "sequence (P11712 whole entry, looked up)": "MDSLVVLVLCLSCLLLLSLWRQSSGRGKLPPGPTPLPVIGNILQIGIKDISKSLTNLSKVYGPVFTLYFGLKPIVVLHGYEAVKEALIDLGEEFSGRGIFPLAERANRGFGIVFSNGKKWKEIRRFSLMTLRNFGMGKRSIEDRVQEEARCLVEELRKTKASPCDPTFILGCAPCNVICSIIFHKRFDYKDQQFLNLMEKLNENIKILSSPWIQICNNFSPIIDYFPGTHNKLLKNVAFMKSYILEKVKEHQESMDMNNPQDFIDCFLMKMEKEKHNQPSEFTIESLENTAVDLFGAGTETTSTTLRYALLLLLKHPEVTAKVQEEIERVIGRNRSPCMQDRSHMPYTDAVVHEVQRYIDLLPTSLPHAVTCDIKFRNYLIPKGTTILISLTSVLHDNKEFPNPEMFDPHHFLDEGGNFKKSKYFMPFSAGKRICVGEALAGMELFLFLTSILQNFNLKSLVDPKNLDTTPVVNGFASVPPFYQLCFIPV", "test": "Cytochrome panel assay with activity outcomes", "conditions": "recombinant CYP, pro-luciferin dealkylation, luminescence, p450-cyp2c9; series mostly up to 57.1 µM", "values": [{"smiles": "N#CCCn1c(=O)c(-c2ccc(F)cc2)nc2cnc(OCc3ccccc3)nc21", "AC50": "inactive"}, {"smiles": "CC(C)=NOC[C@@H](O)COCc1ccco1", "activity, negative = inhibition": "0.0785% [at 11.4 µM]"}, {"smiles": "O=C1c2ccccc2C(=O)N1CCSC(=S)N1CCOCC1", "AC50": "inactive"}, {"smiles": "Cc1cccc(OCCn2c(-c3ccco3)nc3ccccc32)c1", "AC50": "1.78 µM (active)"}, {"smiles": "O=C(c1cnc(-c2ccccc2)s1)c1ccc(Cl)cc1Cl", "AC50": "20 µM (active)"}, {"smiles": "CC(C)CC(C(=O)NCC1CCCO1)N(C(=O)Cn1nnc(-c2ccc(F)cc2)n1)c1ccccc1F", "note": "(configuration not stated)", "AC50": "11.2 µM (active)"}, {"smiles": "O=C(Nc1ccnc(-c2cccnc2)n1)c1cccc(Cl)c1Cl", "AC50": "3.98 µM (active)"}, {"smiles": "OCc1ccc(-c2nn(Cc3ccccc3)c3ccccc23)o1", "AC50": "31.6 µM (active)"}, {"smiles": "NC(=O)c1cc[n+](CC2=C(C(=O)[O-])N3C(=O)[C@@H](NC(=O)Cc4cccs4)[C@@H]3SC2)cc1", "AC50": "inactive"}, {"smiles": "CC(/C=C1\\N=C(SCc2ccccc2Cl)SC1=O)=C\\c1ccccc1", "AC50": "1.58 µM (active)"}, {"smiles": "CCN(CC)C(=O)N1CCN(C)CC1", "AC50": "inactive"}, {"smiles": "COCCn1c(=O)c(-c2ccccc2)nc2cnc(Oc3ccccc3)nc21", "AC50": "10 µM (active)"}, {"smiles": "O=C(Nc1ccc(S(=O)(=O)N2CCCCC2)cc1)c1ccc(CN2CCc3ccccc3C2)cc1", "AC50": "3.16 µM (active)"}, {"smiles": "CCOc1ccc(Cl)cc1CNCCNCC(C)O", "note": "(configuration not stated)", "AC50": "inactive"}, {"smiles": "O=C(CSC1CC(=O)N(CC(c2ccccc2)c2ccccc2)C1=O)Nc1ccc(Cl)cc1", "note": "(configuration not stated)", "AC50": "3.98 µM (active)"}, {"smiles": "N[C@H](Cn1ccc(=O)n(Cc2ccccc2C(=O)O)c1=O)C(=O)O", "AC50": "inactive"}, {"smiles": "COC(=O)[C@@]1(Cc2ccc(F)cc2)[C@H]2c3cc(C(=O)N4CCCC4)n(CCc4ccc(OC)c(Br)c4)c3C[C@H]2CN1C(=O)c1ccccc1", "AC50": "3.16 µM (active)"}, {"smiles": "NCCSSCCN", "AC50": "inactive"}, {"smiles": "O=C(Nc1c(C(=O)N2CCCCC2)cnn1-c1ccccc1)c1ccco1", "AC50": "inactive"}, {"smiles": "C/C(=N\\Nc1nnc(-c2ccccc2)c(-c2ccccc2)n1)c1cccc([N+](=O)[O-])c1", "AC50": "20 µM (active)"}, {"smiles": "O=C(OCCNC(=O)c1ccc2ccccc2n1)c1ccc(F)cc1", "AC50": "10 µM (active)"}, {"smiles": "COc1cccc(C(CC(=O)Nc2cccc3ccccc23)NC(=O)c2ccccc2)c1", "note": "(configuration not stated)", "AC50": "0.251 µM (active)"}, {"smiles": "Cc1cc(C(C)(C)C)cc(C)c1CC1=NCCN1", "AC50": "inactive"}, {"smiles": "O=C(NC(=S)Nc1cccc(Cl)c1N1CCCCC1)c1cccs1", "AC50": "3.98 µM (active)"}, {"smiles": "CN(C)CC[C@H](c1ccc(Br)cc1)c1ccccn1", "AC50": "inactive"}, {"smiles": "COCCNc1nc(-c2ccccc2C)nc2ccccc12", "activity, negative = inhibition": "-5.55% [at 2.29 µM]"}, {"smiles": "O=C1[C@H]2[C@H]3[C@H](O)[C@H](O)C/C(=N/OCc4ccccc4)[C@@H]3CC[C@@H]2C(=O)N1Cc1ccc2c(c1)OCO2", "activity, negative = inhibition": "-27.6% [at 11.4 µM]"}, {"smiles": "CCCCCn1c(=O)c(C(=O)c2ccccc2)nc2ccccc21", "AC50": "14.1 µM (active)"}, {"smiles": "COCCCNC(=O)C1CCC(=O)N1Cc1ccccc1Cl", "note": "(configuration not stated)", "AC50": "5.62 µM (active)"}, {"smiles": "N#Cc1c(-n2ccnc2)cccc1-n1ccnc1", "AC50": "0.562 µM (active)"}, {"smiles": "C#CCCCCCCCCCCCCCCCC(=O)O", "AC50": "12.6 µM (active)"}, {"smiles": "Nc1nc(=O)c2[nH]cnc2n1O", "activity, negative = inhibition": "-5.05% [at 11.4 µM]"}, {"smiles": "N#C/C(=C\\c1cccs1)C(=O)NCC1CCCO1", "note": "(configuration not stated)", "AC50": "inactive"}, {"smiles": "CCS(=O)(=O)Nc1ccc(C2=NN(C(=O)c3ccco3)C(c3ccc(C)cc3)C2)cc1", "note": "(configuration not stated)", "AC50": "2.24 µM (active)"}, {"smiles": "Cn1ncc([N+](=O)[O-])c1C(=O)N1CCOCC1", "AC50": "inactive"}, {"smiles": "CCc1ccc(NC(=O)C2CCN(S(=O)(=O)c3c(C)[nH]c(=O)[nH]c3=O)CC2)cc1", "AC50": "inactive"}, {"smiles": "O=C(c1ccco1)N1CCC2(CC1)CCN(c1ccccc1)CC2", "AC50": "inactive"}, {"smiles": "CCC(Sc1nc2cc3c(cc2c(=O)n1Cc1ccco1)OCO3)C(=O)Nc1ccccc1OC", "note": "(configuration not stated)", "AC50": "0.631 µM (active)"}, {"smiles": "CCc1cc2c(Sc3nc4ccccc4s3)ncnc2s1", "AC50": "11.2 µM (active)"}, {"smiles": "CCCCCCN1Cc2ccccc2C1", "AC50": "inactive"}, {"smiles": "O=C(Nc1cccc(F)c1)N1CC[C@@]2(CCCN(C(=O)c3cc(C(F)(F)F)cc(C(F)(F)F)c3)C2)C1", "AC50": "inactive"}, {"smiles": "O=C1c2ccccc2C(=O)c2c(NC3CCCCC3)ccc(Nc3ccc(S(=O)(=O)O)cc3)c21", "activity, negative = inhibition": "-7.2% [at 11.4 µM]"}, {"smiles": "Cc1ccc(S(=O)(=O)NC(=O)c2cccn2C)cc1", "AC50": "15.8 µM (active)"}, {"smiles": "O=C(CC(=O)N/N=C\\c1c(Cl)cccc1Cl)NCc1ccccc1", "AC50": "inactive"}, {"smiles": "N=C(N)SCCN", "AC50": "inactive"}, {"smiles": "CC1CCCC(C)N1CC(O)COCC1COc2ccccc2O1", "note": "(configuration not stated)", "AC50": "inactive"}, {"smiles": "O=C1[C@H]2[C@H]3[C@H](O)[C@H](O)C/C(=N/OC[C@@H](O)COCc4ccco4)[C@H]3CC[C@@H]2C(=O)N1Cc1ccc2c(c1)OCO2", "activity, negative = inhibition": "12.6% [at 11.4 µM]"}, {"smiles": "COc1ccc(C2C(C(=O)N3CCN(C)CC3)c3ccccc3C(=O)N2C2CCCCC2)cc1", "note": "(configuration not stated)", "AC50": "inactive"}, {"smiles": "CCc1ccc(NC(=S)N2CCN(c3cccc(C(F)(F)F)c3)CC2)cc1", "AC50": "inactive"}, {"smiles": "CCOc1cccc(CNCCNC(=O)c2nonc2N)c1", "AC50": "inactive"}, {"smiles": "Cc1noc(C)c1C(=O)N1CCC2(CCCN(C(c3ccccc3)c3ccccc3)C2)CC1", "AC50": "inactive"}, {"smiles": "CCC(C)NS(=O)(=O)c1ccc(NC(=O)CCC2CCCCC2)cc1", "note": "(configuration not stated)", "AC50": "inactive"}, {"smiles": "O=C1C2C3c4ccccc4C(c4ccccc43)C2C(=O)N1c1nc(-c2ccccc2)cs1", "note": "(configuration not stated)", "AC50": "0.891 µM (active)"}, {"smiles": "Cc1ccc(NC(=O)C(=O)NCc2ccc(/C=C(/C#N)C(=O)NCc3cccnc3)o2)cc1", "AC50": "0.631 µM (active)"}, {"smiles": "Cc1nc(NC(=O)c2ccccc2)sc1-c1csc(Nc2ccc(Cl)cc2Cl)n1", "AC50": "inactive"}, {"smiles": "Nc1ccc(Sc2cnn(-c3ccccc3)c(=O)c2Cl)cc1", "AC50": "1 µM (active)"}, {"smiles": "CC(=O)OC1COC(N2CCc3cc([N+](=O)[O-])ccc32)C(OC(C)=O)C1OC(C)=O", "note": "(configuration not stated)", "AC50": "0.891 µM (active)"}, {"smiles": "COCCn1c(=O)cnc2cnc(Oc3ccc(OC)cc3)nc21", "AC50": "inactive"}, {"smiles": "CN(C)c1ncc2nc(-c3ccc(F)cc3)c(=O)n(C[C@H]3CCCO3)c2n1", "AC50": "inactive"}, {"smiles": "N=c1nc(N2CCCCC2)cc(N)n1O", "AC50": "inactive"}, {"smiles": "CN(C)CCO[C@](C)(c1ccccc1)c1ccccn1", "AC50": "inactive"}, {"smiles": "CCN1CCC[C@H]1CNC(=O)c1cc(S(N)(=O)=O)ccc1OC", "AC50": "inactive"}]}]}
